PubChem BioAssay (NCI)
The panel holds about 83,000 compounds, 20% with a hit somewhere; the sample as a whole holds those more often.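 Testing used 96-well plates and a 48-hour single-concentration exposure. Example: -40 means 40% of the starting cells died.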 A number with no mark means an inactive call. Active and inactive are the calls of the source. Rule for the calls: active = growth percent below 10; inactive = the rest.

Experiments:
Assay in all cases: NCI-60 one-dose screen, 48 h (100 = growth as untreated, 0 = no growth, -100 = all killed)
NCI-H23 lung = details: 10 µM unless noted
NCI-H226 lung = details: 10 µM unless noted
NCI-H322M lung = details: 10 µM unless noted
HOP-62 NSCLC = details: 10 µM unless noted
NCI-H460 lung = details: 10 µM unless noted
HOP-92 NSCLC = details: 10 µM unless noted
NCI-H522 lung = details: 10 µM unless noted
A549/ATCC NSCLC = details: 10 µM unless noted
786-0 renal = details: 10 µM unless noted
COLO 205 colon = details: 10 µM unless noted
DU-145 prostate = details: 10 µM unless noted
K-562 leukemia = details: 10 µM unless noted
MALME-3M melanoma = details: 10 µM unless noted
MDA-MB-231 breast = details: 10 µM unless noted
RXF 393 renal = details: 10 µM unless noted
SF-268 CNS = details: 10 µM unless noted
SF-295 CNS = details: 10 µM unless noted
SF-539 CNS = details: 10 µM unless noted
UACC-257 melanoma = details: 10 µM
M14 melanoma = details: 10 µM unless noted

Structure (SMILES) | growth (NCI-H23 lung) | growth (NCI-H226 lung) | growth (NCI-H322M lung) | growth (HOP-62 NSCLC) | growth (NCI-H460 lung) | growth (HOP-92 NSCLC) | growth (NCI-H522 lung) | growth (A549/ATCC NSCLC) | growth (786-0 renal) | growth (COLO 205 colon) | growth (DU-145 prostate) | growth (K-562 leukemia) | growth (MALME-3M melanoma) | growth (MDA-MB-231 breast) | growth (RXF 393 renal) | growth (SF-268 CNS) | growth (SF-295 CNS) | growth (SF-539 CNS) | growth (UACC-257 melanoma) | growth (M14 melanoma)
O=C(CN1CCN(c2cc(=O)n(-c3ccccc3)c3ccccc23)CC1)Nc1ccc([N+](=O)[O-])cc1 | 82.5% | 83.5% | 88.1% | 95.1% | 94.3% | 76.5% | 82.5% | 95.1% | 90.5% | 107% | 99.8% | 71.4% | 83.9% | 77.2% | 68.7% | 89.7% | 103% | 91.7% | 90.3% | 99%
O=C1NC(=O)/C(=C/c2ccc(OCc3cc4ccccc4nc3Cl)cc2)S1 | 87.1% | 101% | 103% | 105% | 101% | 78.6% | 79.8% | 99.6% | 93.7% | 122% | 100% | 75.2% | 103% | 88.2% | 111% | 110% | 96.4% | 104% | 98% | 104%
Brc1cccc(/C=N/Nc2nc(N/N=C/c3cccc(Br)c3)nc(N3CCOCC3)n2)c1 | 43.1% | 43.3% | 52.8% | 52.3% | 41.2% | 63.8% | 33.6% | 42.6% | 24.5% | 23.8% | 27.3% | 14.5% | -54% (active) | 66.1% | -68% (active) | 68.4% | 29.1% | 56.4% | 35.9% | 31.7%
O=C1c2cc(Br)ccc2-n2c1nc1cc(Br)ccc1c2=O | 58.6% | 78.3% | 88.7% | 82.3% | 85.4% | 134% | 68.9% | 67.1% | 88.5% | 85.7% | 74.1% | 73.9% | 44.1% | 75.5% | 97.6% | 78% | 87% | 92.4% | 43.1% | 72.2%
O=C1c2c(O)cc(O)cc2O[C@@H](c2ccc(O)cc2)[C@@H]1c1c(O)cc(O)c2c(=O)cc(-c3ccc(O)c(O)c3)oc12 | 92% | 76.6% | 97% | 96.3% | 112% | 104% | 97.4% | 106% | 100% | 114% | 106% | 111% | 90.7% | 111% | 112% | 101% | 108% | 95.8% | 108% | 94.8%
O=C(CCCCCCN1CC(=O)N2[C@@H](c3ccc(Cl)c(F)c3)c3[nH]c4ccccc4c3C[C@H]2C1=O)NO | 95.3% | 101% | 86.1% | 78.8% | 79.5% | 92.2% | 71.7% | 104% | 93.9% | 97.4% | 87.8% | 53.7% | 59.8% | 75.9% | 100% | 106% | 78.7% | 83.8% | 82% | 82.4%
O=C(Nc1cccc(-c2nc(-c3ccc(NC(=O)c4cccnc4)cc3Cl)no2)c1)Nc1ccc(NC(=O)C2CC2)c(C(F)(F)F)c1 | -68.6% (active) | -55.9% (active) | -30.7% (active) | -47.8% (active) | -77.7% (active) | -68.1% (active) | -43.6% (active) | 7.02% (active) | -47.5% (active) | -55.3% (active) | -26.1% (active) | 1.44% (active) | -78.6% (active) | -59.5% (active) | -82% (active) | -23.2% (active) | -81.1% (active) | -86.9% (active) | -45.5% (active) | -53.3% (active)
